PubChem BioAssay (NCI)
This is part of a sample that, as a whole, favours compounds with a hit. Of some 83,000 tested, about 20% had one in any assay.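 Compound tested at a single concentration for 48 hours in 96-well plates; a percent growth value below 10 was scored as active.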 Values without a mark were called inactive. Calls of active or inactive are those of the source.

How the values were obtained:
Assay in all cases: NCI-60 one-dose screen, 48 h (100 = growth as untreated, 0 = no growth, -100 = all killed)
[1] = tested on: NCI-H23 lung; conditions: 10 µM unless noted
[2] = tested on: NCI-H226 lung; conditions: 10 µM unless noted
[3] = tested on: NCI-H322M lung; conditions: 10 µM unless noted
[4] = tested on: HOP-62 NSCLC; conditions: 10 µM unless noted
[5] = tested on: NCI-H460 lung; conditions: 10 µM unless noted
[6] = tested on: HOP-92 NSCLC; conditions: 10 µM unless noted
[7] = tested on: NCI-H522 lung; conditions: 10 µM unless noted
[8] = tested on: A549/ATCC NSCLC; conditions: 10 µM unless noted
[9] = tested on: 786-0 renal; conditions: 10 µM unless noted
[10] = tested on: COLO 205 colon; conditions: 10 µM unless noted
[11] = tested on: DU-145 prostate; conditions: 10 µM unless noted
[12] = tested on: K-562 leukemia; conditions: 10 µM unless noted
[13] = tested on: MALME-3M melanoma; conditions: 10 µM unless noted
[14] = tested on: MDA-MB-231 breast; conditions: 10 µM unless noted
[15] = tested on: RXF 393 renal; conditions: 10 µM unless noted
[16] = tested on: SF-268 CNS; conditions: 10 µM unless noted
[17] = tested on: SF-295 CNS; conditions: 10 µM unless noted
[18] = tested on: SF-539 CNS; conditions: 10 µM unless noted
[19] = tested on: UACC-257 melanoma; conditions: 10 µM
[20] = tested on: M14 melanoma; conditions: 10 µM unless noted

Compound | growth [1] | growth [2] | growth [3] [%] | growth [4] | growth [5] | growth [6] | growth [7] | growth [8] | growth [9] | growth [10] | growth [11] | growth [12] | growth [13] | growth [14] | growth [15] | growth [16] | growth [17] | growth [18] | growth [19] | growth [20]
COc1cc(/C=N/n2cnc3oc(-c4ccccc4)cc3c2=N)cc(CN2CCCC2)c1O | 103% | 90.5% | 96.7 | 85.5% | -58.6% (active) | 77.9% | 96.4% | 64.7% | -81% (active) | 11.8% | 7.65% (active) | 0.0184% (active) | -45% (active) | -70% (active) | 15.7% | 88.6% | 90.5% | 93.5% | 109% | 14.1%
O=C(c1ccc(O)cc1)[C@@H]1[C@@H]2CCCN2[C@@]2(C(=O)N(C(=O)c3ccc(F)cc3)c3ccccc32)[C@H]1c1ccc(F)cc1 | 98.5% | 94.3% | 98.6 | 97.4% | 99.6% | 67% | 93.7% | 96.6% | 100% | 105% | 102% | 75.7% | 84.2% | 82.5% | 105% | 89.9% | 96.2% | 85.4% | 103% | 95.1%
Nc1ccc(-c2nnc(SCc3ccc(O)c4ncccc34)n2-c2ccccc2)cc1 | 13.2% | 44% | 23.7 | 17% | 5.71% (active) | -21% (active) | 17.5% | 14.1% | 19.9% | 4.41% (active) | 24.1% | 15.9% | 5.24% (active) | 17% | 13.5% | 23.3% | 0.907% (active) | 10.5% | 3.16% (active) | 14.9%
C#C[C@]1(O)CC[C@H]2[C@@H]3CC=C4c5sc(Nc6ccncc6)nc5CC[C@]4(C)[C@H]3CC[C@@]21C | 2.43% (active) | -4.76% (active) | 31.7 | -42.3% (active) | 4.53% (active) | 4.3% (active) | -37% (active) | -14.7% (active) | -60.2% (active) | -46.9% (active) | 21% | 2.23% (active) | -71.1% (active) | 21.7% | -62.9% (active) | -15.9% (active) | -70.8% (active) | -61.1% (active) | -44.3% (active) | -49.7% (active)
O=C(Nc1cc(Cl)cc(Cl)c1)Nc1ccc2oc(=O)ccc2c1 | -6.33% (active) | 32.7% | 21.9 | 40.5% | 1.17% (active) | -26.6% (active) | 6.05% (active) | 16.2% | 23.9% | -10.9% (active) | 17% | 15.4% | 0.228% (active) | 24.6% | 47.7% | 24.8% | 3.51% (active) | 22.5% | 23.4% | 32.5%
Oc1ccc(CSc2nnc(-c3ccc(Br)cc3)o2)c2cccnc12 | 38.3% | 61.5% | 35.7 | 21.9% | 10.8% | 5.88% (active) | 29.4% | 29.8% | 39.9% | 100% | 40.2% | 15.2% | 58.5% | 51.4% | 60.9% | 31.3% | 11.3% | 28.4% | 29.7% | 31.5%
CCNC(=NCCCN(C)C)N/C(N)=N/c1nc2ccccc2s1 | 98.7% | 92.7% | 91.5 | 82.4% | 104% | 58.1% | 99.2% | 89.8% | 84.6% | 78.7% | 99.5% | 65.9% | 97% | 73.6% | 65.4% | 94.8% | 92.4% | 82.9% | 104% | 97%
O=c1[nH]c(CNc2ccc(NCc3c(-c4ccccc4)no[n+]3[O-])cc2)nc2c1cnn2-c1ccccc1 | 63.4% | 77.1% | 80.2 | 105% | 64.2% | 85.4% | 60.8% | 63.8% | 86% | 101% | 74.6% | 49.8% | 80% | 72.5% | 98.4% | 73.5% | 71.8% | 92.6% | 60.6% | 70.7%
CCCCCCNC(=O)Oc1ccc(/C(=C(\C)c2ccc(Cl)cc2)c2ccc(OCCN(C)C)cc2)cc1 | 76.3% | 101% | 78.1 | 75.5% | 6.53% (active) | 38.4% | 83.5% | 72.7% | 39.8% | 11.6% | 83.4% | 4.21% (active) | -33.7% (active) | 58.5% | 46% | 65.4% | 84.8% | 42% | 18.9% | 3.61% (active)
O=C1Nc2cc(OC(F)(F)F)ccc2Oc2ccc(-c3ccnc(N4CC[C@H](O)C4)c3)cc21 | 27.6% | -8.84% (active) | 55.1 | 25.3% | -47.1% (active) | 45.7% | -28% (active) | 0.655% (active) | 6.88% (active) | -42% (active) | -39.1% (active) | 5.41% (active) | 39.4% | 17.2% | -10% (active) | 19.1% | 3.93% (active) | -28.7% (active) | 72% | -1.7% (active)
CN(c1ccc(F)cc1)S(=O)(=O)c1ccc(-c2cnc(C3CC3)o2)cc1 | 30.5% | 60.5% | 45.6 | 44.1% | 17.2% | 81.1% | 25.6% | 31.1% | 50.3% | 6.42% (active) | 23.5% | 10.3% | 65.3% | 28.4% | -8.88% (active) | 64.2% | -12.9% (active) | 4.96% (active) | 70.9% | 14.6%
CS(=O)(=O)c1ccc2c(c1)c1c(n2Cc2ccc(Cl)cc2)CCCC1 | 73.5% | 80.1% | 87.7 | 75.8% | 71.6% | 65.7% | 13.7% | 64.5% | 83.5% | 83.3% | 86.7% | 32.6% | 74.4% | 66.1% | 73.4% | 86.6% | 67% | 81.1% | 92.1% | 75.6%
O=C1c2c(c3c4cc(Br)ccc4[nH]c3c3ccc4ccccc4c23)C(=O)N1CCN1CCCCC1 | 37.8% | 69.2% | 78 | 33.8% | -67.7% (active) | 51.3% | 68% | 7.63% (active) | -84.2% (active) | 61.7% | 22.9% | -50.3% (active) | 68.1% | 77.7% | 59.5% | 38.4% | 23.7% | 38.7% | 93% | 20%
CC(C)Sc1nc(NC2CC2)c(C#N)c(-c2ccccc2)n1 | 67.5% | 69.8% | 67.6 | 71.5% | 54.5% | 76.1% | 89.2% | 62.9% | 35% | 79.6% | 99.1% | 87.6% | 57.1% | 82% | 77.5% | 95.8% | 72% | 82.2% | 102% | 95.1%
